MLL AF4-AF9 inh – MLL-AF4/AF9 protein interaction inhibition. inhibition, % at 10 µM. P42568. AlphaScreen, biotin-AF4 peptide binding to FLAG-AF9. 350,000 compounds, 0.47% hits. AID 651704;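 active means every replicate reaching a set inhibition limit, whatever the replicate mean, cut at about 25% in these data; inconclusive means mean inhibition reaches that limit but some replicates miss it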
Target sequence (P42568 whole entry, looked up): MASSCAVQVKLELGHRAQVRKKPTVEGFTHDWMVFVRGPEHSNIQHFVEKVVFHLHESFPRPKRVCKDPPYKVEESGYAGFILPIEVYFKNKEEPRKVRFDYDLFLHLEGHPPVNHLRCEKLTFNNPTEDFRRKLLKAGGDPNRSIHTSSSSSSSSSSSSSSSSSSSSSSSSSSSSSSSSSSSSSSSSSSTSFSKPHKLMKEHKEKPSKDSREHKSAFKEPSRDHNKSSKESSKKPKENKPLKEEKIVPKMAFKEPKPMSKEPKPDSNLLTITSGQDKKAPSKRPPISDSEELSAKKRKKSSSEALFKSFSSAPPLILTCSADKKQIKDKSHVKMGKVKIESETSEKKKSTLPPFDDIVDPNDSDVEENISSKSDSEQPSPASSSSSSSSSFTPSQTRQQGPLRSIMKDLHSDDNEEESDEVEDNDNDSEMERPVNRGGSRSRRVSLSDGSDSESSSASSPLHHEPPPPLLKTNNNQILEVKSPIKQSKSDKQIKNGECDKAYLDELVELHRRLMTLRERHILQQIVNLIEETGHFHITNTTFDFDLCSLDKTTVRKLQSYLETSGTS
RAD52 anneal inh – blocks human RAD52 DNA annealing; AID 651710; recombinant RAD52 DNA annealing, FRET fluorescence; inhibition, % at 18.7 µM; 360,000 compounds, 0.46% hits; P43351;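 active means every replicate showing at least 50% inhibition; inconclusive means mean inhibition at least 50% but not in every replicate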
Casp6 inh – caspase-6 (human) enzyme inhibition. P55212. purified caspase-6, Z-VEID-R110 cleavage fluorescence. AID 686996. inhibition, % at 12.5 µM. 350,000 compounds, 0.53% hits;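 active means mean inhibition across replicates at least about 35%, with every replicate also reaching that limit, limit read from the data; inconclusive means only one of the two criteria met; inactive means neither criterion met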
miR122 inh – blocks miR-122 activity in Huh7 sensor cells; Huh7 miR-122 Renilla luciferase sensor, 48 h; neutral wells = 0, positive control = 100; activation (reporter increase), % at 12.5 µM; 340,000 compounds, 0.3% hits; AID 602342;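 active means mean replicate activation score at least 90 and every replicate individually at or above 90; inconclusive means only one of the two criteria met; inactive means neither criterion met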;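 further: higher luciferase means less miR-122 activity so hits act as miR-122 inhibitors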
NSD2 HMT inh – inhibitors of human histone methyltransferase NSD2. AID 743445. 310,000 compounds, 0.54% hits. O96028. inhibition, % at 12.5 µM. NSD2 peptide methylation, AlphaScreen, 120 min; in the data active means inhibition above about 50%
Of the large screens only hits and unclear results are named; the others gave an inactive call; [ ] = dose if it differs, or a comment. Compounds with a hit are over-represented: about 1.5% of the library has one in this group of screens.

CCOc1cc(/C=C2\C(=O)N(c3ccc(C(N)=O)cc3)N=C2C)ccc1OC(=O)c1cccs1	none (no result: MLL AF4-AF9 inh, RAD52 anneal inh, Casp6 inh, NSD2 HMT inh)
COc1ccc(CCNCc2cc(C)n(-c3ccc(OC)cc3)c2C)cc1	MLL AF4-AF9 inh 39
C[C@@H]1CN([C@@H](C)CO)C(=O)c2cc(NC(=O)Nc3ccc(C(F)(F)F)cc3)ccc2O[C@H]1CN(C)C	none (no result: NSD2 HMT inh)
COCCNC(=O)c1cc2c(=O)n3cccc(C)c3nc2n1C	none (no result: NSD2 HMT inh)
CN(C)CC(=O)Nc1ccc2c(c1)[C@H]1C[C@H](CC(=O)NCc3ccc(-c4ccccc4)cc3)O[C@H](CO)[C@H]1O2	RAD52 anneal inh 62 (no result: NSD2 HMT inh)
COc1cc(CN2CCCCCC2)cc([N+](=O)[O-])c1O	none
CCO/C=C1/C(=O)N(Cc2ccccc2)C(=O)c2ccccc21	Casp6 inh 94 (no result: miR122 inh)
CCOc1cc(N2CCOCC2)c(OCC)cc1NC(=O)C(C)Oc1ccccc1 (configuration not stated)	MLL AF4-AF9 inh 29
C[C@@H]1CN([C@H](C)CO)C(=O)c2cc(Br)cnc2O[C@H]1CN(C)CC1CCCC1	Casp6 inh 62 (no result: NSD2 HMT inh)
CCN(c1ccccc1)c1ncnc2c1cnn2-c1ccccc1	MLL AF4-AF9 inh 28 (no result: NSD2 HMT inh)
CN(C)CC(=O)N1CCCCN2[C@H](CO)[C@H](c3ccc(/C=C/c4ccccc4)cc3)[C@H]2C1	RAD52 anneal inh 61.6 (no result: NSD2 HMT inh)
O=C(NC1CCCCCCC1)c1ccc(CNc2c(N3CCOCC3)c(=O)c2=O)cc1	MLL AF4-AF9 inh 40 (no result: NSD2 HMT inh)
COc1ccc(C(=O)NCC(c2ccco2)N2CCCC2)cc1S(=O)(=O)N1CCCCC1C (configuration not stated)	Casp6 inh 52.6
Cc1cc(-c2ccc(C)c(S(=O)(=O)NCCc3ccco3)c2)on1	none
O=C(Nc1ccccc1)N1C[C@@H]2N[C@H](C1)C2c1ccc(-c2ccccc2)cc1 (some centres not stated)	none (no result: miR122 inh, NSD2 HMT inh)
O=C(CSc1n[nH]c(-c2ccco2)n1)Nc1ccccc1F	Casp6 inh 46 (no result: miR122 inh)
COc1ccc2c(c1)c(CCN1C(=O)c3ccccc3C1=O)cn2C(=O)c1ccco1	Casp6 inh 37.7 (no result: miR122 inh)
COCCCNC(=O)C[C@H]1C[C@H](C(=O)N2CCCCC2)[C@@]2(CCc3ccccc3)c3[nH]c4cc(-c5ccco5)ccc4c3CCN2C1=O	none (no result: miR122 inh, NSD2 HMT inh)
C[C@@H]1CN([C@@H](C)CO)C(=O)Cc2cc(NC(=O)CCCN(C)C)ccc2O[C@H]1CN(C)Cc1ccc(Oc2ccccc2)cc1	MLL AF4-AF9 inh 39, RAD52 anneal inh 91 (no result: NSD2 HMT inh)
COc1ccc(N2CCN(C(=O)CN3CCN(c4nc(-c5ccc(F)cc5)cs4)CC3)CC2)cc1	MLL AF4-AF9 inh 27
Cc1ccc(S(=O)(=O)N(C)C[C@@H]2Oc3c(NC(=O)Nc4ccc5c(c4)OCO5)cccc3C(=O)N([C@@H](C)CO)C[C@@H]2C)cc1	none (no result: NSD2 HMT inh)
CC(C)(C)c1ccc(S(=O)(=O)Nc2ccc(C(=O)N3CCCC3)cc2)cc1	none (no result: miR122 inh)
C[C@@H]1CN([C@@H](C)CO)C(=O)c2cc(N(C)C)ccc2O[C@@H]1CN(C)Cc1ccc(Oc2ccccc2)cc1	none (no result: MLL AF4-AF9 inh, RAD52 anneal inh, Casp6 inh, NSD2 HMT inh)
CC(=O)Nn1c(COc2ccccc2C)nc2ccccc2c1=O	none (no result: MLL AF4-AF9 inh, RAD52 anneal inh, Casp6 inh)
C[C@@H]1CCCCO[C@@H](CN(C)C(=O)Nc2ccc3c(c2)OCO3)[C@H](C)CN([C@H](C)CO)C(=O)c2cc(NS(C)(=O)=O)ccc2O1	none (no result: NSD2 HMT inh)
C[C@@H]1CN([C@@H](C)CO)C(=O)c2cccc(NC(=O)Nc3ccc(F)cc3)c2O[C@H]1CN(C)C(=O)Nc1ccc2c(c1)OCO2	none (no result: NSD2 HMT inh)
C[C@@H]1CN([C@@H](C)CO)C(=O)c2cccc(NC(=O)Nc3ccccc3)c2O[C@H]1CN(C)Cc1ccc(C(=O)Nc2ccccc2N)cc1	none (no result: Casp6 inh, NSD2 HMT inh)
COc1ccc(NC(=O)N(C)C[C@H]2Oc3c(NC(=O)Nc4ccccc4)cccc3C(=O)N([C@H](C)CO)C[C@H]2C)cc1	none (no result: NSD2 HMT inh)
COc1cc(C)c(S(=O)(=O)NOCc2ccc([N+](=O)[O-])cc2)c(C)c1C	miR122 inh 323
C[C@@H]1CN([C@@H](C)CO)C(=O)c2cc(N(C)C)ccc2O[C@@H](C)CCCCO[C@@H]1CN(C)C(=O)Nc1ccc2c(c1)OCO2	none (no result: MLL AF4-AF9 inh, RAD52 anneal inh, Casp6 inh, NSD2 HMT inh)
COc1ccc(/C=N/NC(=O)CCN2CCN(c3ccccc3)CC2)c(OC)c1OC	none (no result: MLL AF4-AF9 inh, RAD52 anneal inh, Casp6 inh)
Cc1ccc(S(=O)(=O)OCC(=O)Nc2ccc(C(=O)O)c(O)c2)cc1	Casp6 inh 79.1 (no result: NSD2 HMT inh)
CCC(=O)N1C[C@H](C)[C@H](OC)CN(C)C(=O)c2ccc(NC(=O)COC)cc2OC[C@@H]1C	none (no result: NSD2 HMT inh)
CN1CCCCN2[C@H](CO)[C@H](c3ccc(C#Cc4ccccc4F)cc3)[C@@H]2C1	none (no result: NSD2 HMT inh)
C[C@H](CO)N1C[C@H](C)[C@@H](CN(C)Cc2ccc(Oc3ccccc3)cc2)Oc2c(NC(=O)C3CCOCC3)cccc2C1=O	miR122 inh 100[16.7 µM] (no result: NSD2 HMT inh)
COc1ccc(OC)c(S(=O)(=O)Nc2cc3c4c(c2)CCC(=O)N4CCC3)c1	miR122 inh 138.4
Cc1ccc(/C(N)=N/OC(=O)c2ccc3ccccc3c2)cc1	Casp6 inh 55
Cc1ccccc1S(=O)(=O)N1[C@@H]2Cn3c(cccc3=O)[C@H]1[C@@H](C(=O)N1CCOCC1)[C@@H]2CO	none (no result: NSD2 HMT inh)
O=C1S/C(=C\C=C\c2ccco2)C(=O)N1c1ccc(O)cc1	Casp6 inh 43 (no result: miR122 inh)
CCCN1C[C@@H](C)[C@H](OC)CN(C)C(=O)c2ccc(NC(=O)c3cnccn3)cc2OC[C@@H]1C	none (no result: miR122 inh, NSD2 HMT inh)
O=C(O)c1cccc(-n2c(O)c(C=C3N=c4ccccc4=N3)sc2=S)c1	Casp6 inh 59 (no result: NSD2 HMT inh)
O=c1c(N2CCOCC2)coc2ccccc12	none (no result: miR122 inh)
Cc1ccc(S(=O)(=O)N2[C@@H]3CNC[C@H]2C3c2ccc(-c3cccc(F)c3)cc2)cc1 (some centres not stated)	none (no result: miR122 inh, NSD2 HMT inh)
COc1cc(S(=O)(=O)N2CCOCC2)ccc1NC(=O)CSc1n[nH]c(=O)[nH]c1=O	miR122 inh 144
Cc1nc2ccc(NS(=O)(=O)c3c(C)c(C)cc(C)c3C)cc2s1	miR122 inh 125 (no result: MLL AF4-AF9 inh, RAD52 anneal inh, Casp6 inh)
C[C@@H]1CN([C@@H](C)CO)C(=O)Cc2cc(NS(=O)(=O)c3cccs3)ccc2O[C@H]1CN(C)Cc1ccc(Cl)c(Cl)c1	RAD52 anneal inh 51 (no result: NSD2 HMT inh)
C[C@@H]1CN([C@H](C)CO)C(=O)c2cccc(NC(=O)c3ccc(-c4nccs4)cc3)c2O[C@@H]1CN(C)Cc1ccncc1	none (no result: NSD2 HMT inh)
Cn1c(COc2ccccc2O)[n+](C)c2ccccc21	none
C[C@@H]1CCCCO[C@@H](CN(C)C(=O)Cc2ccccc2)[C@@H](C)CN([C@H](C)CO)C(=O)c2cc(NC(=O)CCCCCC(=O)Nc3ccccc3N)ccc2O1	none (no result: NSD2 HMT inh)
CSc1ccc(CN2CCC2(C)C(=O)Nc2cccc(NS(C)(=O)=O)c2)cc1 (configuration not stated)	Casp6 inh 41
CN1CCN(C(=O)/C=C/c2ccc([N+](=O)[O-])o2)CC1	none (no result: miR122 inh)
C[C@@H]1CN([C@H](C)CO)C(=O)c2cccc(NS(=O)(=O)c3cccs3)c2O[C@H]1CN(C)Cc1ccc(C(F)(F)F)cc1	miR122 inh 264[16.7 µM] (no result: NSD2 HMT inh)
Cc1cc(-c2nn(-c3ccccc3F)cc2CN2CCC(C(N)=O)CC2)c(C)s1	none
O=C(Nc1cccc(Oc2ccc(C(=O)O)c(C(=O)O)c2)c1)c1ccc(-c2ccccc2)cc1	Casp6 inh 42
COc1ccc(NC(=O)Nc2ccc3c(c2)C(=O)N([C@H](C)CO)C[C@@H](C)[C@@H](CN(C)Cc2ccc(C(=O)O)cc2)OCCCC[C@@H](C)O3)cc1	none (no result: NSD2 HMT inh)
O=C1C=C(Nc2ccc(F)cc2)c2ccccc2C1=O	Casp6 inh 40.4
C[C@@H]1CN([C@@H](C)CO)C(=O)c2cc(NC(=O)CCCN(C)C)ccc2O[C@@H](C)CCCCO[C@@H]1CN(C)Cc1ccc2c(c1)OCO2	none (no result: miR122 inh, NSD2 HMT inh)
CN(C)c1ccc(/C=C(\C#N)C(=O)c2ccccc2)cc1	none
C[C@H](CO)N1C[C@H](C)[C@H](CN(C)Cc2ccc(Cl)c(Cl)c2)Oc2ccc(N(C)C)cc2C1=O	MLL AF4-AF9 inh 32 (no result: NSD2 HMT inh)
O=[N+]([O-])c1cc(CN2CCN(c3cccc(C(F)(F)F)c3)CC2)c2cccnc2c1O	MLL AF4-AF9 inh 36, Casp6 inh 69 (no result: miR122 inh)
CCOC(=O)N1CCN(C(C(=O)NC2CCCC2)C(C)C)CC1 (configuration not stated)	Casp6 inh 38 (no result: MLL AF4-AF9 inh, miR122 inh, NSD2 HMT inh)
